m-calpain inh – inhibitors of pig calpain II, primary screen, biochemical, fluorogenic peptide substrate, 1536-well; inhibition, % at 16 µM; purified calpain II, 30 min; 220,000 tested, 0.37% active;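 active = inhibition above about 50%, limit read from the data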
L929 necroptosis – inhibitors of zVAD-triggered necroptosis, primary screen, L929 cells; viability rescue, % at 10 µM; L929 zVAD necroptosis rescue, ATP luminescence, 24 h; with zVAD 60 µM; 220,000 tested, 0.38% active;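 active = activation, scaled between plate controls, above about 75%, limit read from the data; inactive = activation under that limit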;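 note: 0% = zVAD with DMSO and 100% = DMSO alone without zVAD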
TNF necrop inh – inhibitors of TNF-alpha triggered necroptosis, primary screen, cell-based, Jurkat FADD-/-, single concentration; activation (protection from cell death), % at 10 µM; AID 463075, 2010; 220,000 tested, 0.068% active; Jurkat FADD-/- TNF necroptosis rescue, ATP luminescence, 24 h; 0 = TNF only, 100 = no-TNF cells;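 active = activation, meaning protection from cell death, of at least 50% relative to plate controls; inactive = activation below 50%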;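 note: necroptosis triggered by 40 ng/mL TNF-alpha added together with compound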
HSV augment – enhancers of HSV replication in host cells, fold increase, host cell viability. HSV replication augmentation in cells. maximum fold increase. 220,000 tested, 0.005% active; in the data active = maximum fold increase above about 1.5; inconclusive = no clear call, values can overlap the other calls; tested in PC3 cells
zVAD death conf – inhibitors of zVAD-triggered necroptosis in L929, confirmation, L929 cells, duplicate runs; shares compounds with L929 necroptosis; L929 zVAD-induced necroptosis rescue, ATP luminescence, 24 h; 760 tested, 16% active; activation (protection from necroptosis), % at 10 µM;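 active = mean protection from necroptosis of at least 50% over duplicate tests; inactive = mean protection below 50%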;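 note: 0% = cells with zVAD alone and 100% = vehicle cells without zVAD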
An asterisk follows results filed as active; i = inactive; ? = inconclusive; nt = no result given. Most compounds without a hit are left out; they make up all but 0.77% or so of the library.

SMILES | m-calpain inh | L929 necroptosis | TNF necrop inh | HSV augment | others
C=CCn1c(C)cc(C2=NNC(=NCc3ccccc3)SC2)c1C | -57 | 6 | 1 | i
Oc1ccc(Nc2nnc(-c3ccc(O)cc3)c3ccccc23)cc1 | -20 | 81* | -2 | i | zVAD death conf=1
COC(=O)c1cccc(NC(=O)c2cccc(OC)c2)c1 | 53* | 1 | -3 | i
Cc1noc(C)c1/C=N/Nc1ccccn1 | -12 | 82* | 45 | i | zVAD death conf=73*
CN(C)S(=O)(=O)c1cccc(NC(=O)COC(=O)CNC(=O)c2cccc([N+](=O)[O-])c2)c1 | -10 | 1 | 1 | i
Cc1cc(=O)[nH]c(N/N=C/C(C)c2ccccc2)n1 (stereo unspecified) | 1 | 0 | 0 | i
CC(C)(C)c1ccc(/C=N/NC(=S)NCc2ccccc2)cc1 | -16 | 1 | 1 | i
CCOC(=O)c1cnc(-n2nc(C)cc2C)nc1Nc1ccc(OC)cc1 | 54* | 0 | -3 | i
COc1cc(Cl)c(C)cc1NC(=O)CNC(C)c1ccccc1OC (stereo unspecified) | 90* | 0 | 4 | i
CCC1=C(OC(=O)N(CC)CC)N2C(=O)OC(=NCC3CC3)[C@]2(C)[C@H]2C1=CC[C@H]1C(=O)N(CC)C(=O)[C@H]12 | 22 | 0 | 4 | i
CCC(=O)n1nc(-c2ccc(OC)cc2)nc1NCc1cccs1 | -16 | 76* | 2 | i | zVAD death conf=0
Cc1cccc(NC(=S)N=Nc2c(O)n(CN3CCOCC3)c3ccccc23)c1C | -24 | -1 | 2 | i
Cc1cc(N2CCN(C)CC2)nc2ccc(NC(=S)NCc3cccs3)cc12 | 41 | 14 | -1 | i
COc1cc2[nH]c3c(Cl)ncnc3c2cc1OC | -18 | 77* | 2 | i | zVAD death conf=13
O=[N+]([O-])C(/C=C(/Cl)[N+](=O)[O-])=C(N1CCCCC1)N1CCCCC1 | -6 | -1 | -22 | i
COc1cc(NC(=O)c2ccc(Cl)cc2Cl)ccc1NC(=O)c1cccs1 | -61 | -1 | 3 | i
O=c1oc2ccccc2nc1/C=C(O)/C=C\c1ccccc1 | 15 | 78* | 10 | i | zVAD death conf=3
CCN1CCN(C(=O)Cn2cnc3sc(C)c(S(=O)(=O)N4CCN(c5ncccn5)CC4)c3c2=O)CC1 | -18 | 1 | -1 | i
Cc1nc2ncccn2c1-c1csc(Nc2ccc(O)cc2)n1 | -10 | 88* | -9 | i | zVAD death conf=1
CC1(C)CCC23CC[C@]4(C)C(OC2=O)(C3C1)[C@H]1O[C@H]1C1[C@@]2(C)CC[C@@H](O)C(C)(C)C2CC[C@]14C (stereo partly specified) | nt | nt | nt | i
Cc1cc(-c2n[nH]c(=S)n2/N=C/C(Cl)=C/c2ccccc2)n[nH]1 | 5 | 83* | -4 | i | zVAD death conf=2
Brc1ccc(/C=N/Nc2ccccn2)cc1 | -17 | 78* | 15 | i | zVAD death conf=4
COc1ccc(-n2c(SCC(N)=O)nc3sc4c(c3c2=O)CCC4)cc1 | 7 | -2 | 2 | i
O=C(c1cc(-c2ccccc2)n[nH]1)N1CCc2c([nH]c3ccccc23)C1c1ccccn1 (stereo unspecified) | -186 | 1 | 2 | i
Cc1nnc(SCC(=O)NC(=O)Nc2ccc3c(c2)OCCO3)n1N | 4 | 1 | 0 | i
SMILES | m-calpain inh | L929 necroptosis | TNF necrop inh | HSV augment | others
O=C(CS(=O)(=O)c1ccccc1)Nc1ccc(N2CCOCC2)cc1 | -4 | 2 | 0 | i
CC1CCC/C=C/C(=O)c2c(O)cc(O)cc2CC(=O)O1 (stereo unspecified) | -27 | 84* | -26 | i | zVAD death conf=33
C/C(CC(=O)NCc1ccco1)=N\NC(=O)C(c1ccccc1)c1ccccc1 | 2 | 77* | 27 | i
CCn1cc(C2=NC(CC(C)C)CO2)c2ccccc21 (stereo unspecified) | 15 | 0 | 3 | i
Fc1ccccc1CNc1ccc(Cl)cc1 | 4 | 97* | 81* | i
CCOP(=O)(OCC)C(C)(C)NC(=O)Nc1ccc(Cl)c(Cl)c1 | -20 | 3 | 2 | i
O=C(Nc1ccc(-c2noc(COc3ccccc3Cl)n2)cc1)c1ccco1 | -16 | 98* | -3 | i | zVAD death conf=36
O=C(O)c1cccc2c(/C=N/Nc3ccccn3)c[nH]c12 | -4 | 84* | 44 | i | zVAD death conf=12
CCn1c2ccccc2c(=O)c2ccccc21 | i | 80* | 0 | i | zVAD death conf=2
COc1ccc(C(=O)c2ccc(Cl)cc2)cc1 | 1 | 0 | 0 | i
O=C(Nc1ccc(-c2csc(Nc3ccc(Cl)cc3)n2)cc1)c1cccc(C(F)(F)F)c1 | -45 | 82* | 8 | i | zVAD death conf=39
CCCn1nnc(NC(=S)NC(=O)/C=C/c2ccco2)n1 | -22 | 0 | 1 | i
CC(C)(C)c1cc(NC(=O)Nc2ccc(Br)cc2Cl)no1 | 6 | 76* | 2 | i | zVAD death conf=2
Cc1nnc(Sc2cc(NCCO)c([N+](=O)[O-])c3nonc23)s1 | 82* | 2 | -18 | i
O=C(O)CCN1C(=O)/C(=C\c2cccc(OCC(=O)Nc3ccc(Cl)cc3)c2)SC1=S | 5 | 2 | 2 | i
c1cnc2ccc(C(c3nnnn3C3CCCCC3)N3CCN(C4CCCCC4)CC3)cc2c1 (stereo unspecified) | nt | 77* | 3 | i | zVAD death conf=70*
O=C(c1ccc(F)cc1)n1ccc(-c2cnc(-c3ccccc3)s2)n1 | -165 | 83* | 6 | i | zVAD death conf=0
CC(=O)c1sc(Nc2ccccn2)nc1C | -20 | 96* | -4 | i | zVAD death conf=1
COc1ccc(/C=C/c2nc(-c3ccccc3O)n[nH]2)cc1OC | -33 | 81* | 1 | i | zVAD death conf=4
COc1ccc(N2C(=O)N(Cc3ccccc3F)c3ccccc3S2(=O)=O)cc1 | 58* | -2 | -1 | i
O=C(Cc1ccc([N+](=O)[O-])cc1)Nc1ccc(Cl)cc1 | -72 | 1 | 6 | i
CCOc1ccc(NC(=S)N(CCCN2CCOCC2)Cc2cn(C)c3ccccc23)cc1 | -11 | -1 | 0 | i
CCOc1ccc(/C=N/Nc2ccccn2)cc1 | 1 | 78* | 12 | i | zVAD death conf=4
Cc1ccc(OCCCCNC2CCCC(C)C2C)c(C)c1 (stereo unspecified) | 39 | 3 | 2 | i
O=C1CC(c2ccccc2)Cc2nc(N3CCc4ccccc4C3)ncc21 (stereo unspecified) | 54* | 0 | -1 | i
SMILES | m-calpain inh | L929 necroptosis | TNF necrop inh | HSV augment | others
COc1ccc(/C=N/Nc2cc(OC)ncn2)cc1 | 0 | 78* | 6 | i | zVAD death conf=28
CC(C(=O)Nc1ccccc1Oc1ccccc1)c1ccccc1 (stereo unspecified) | 52* | nt | 0 | i
COc1ccc(COC(=O)NC2CCN(S(=O)(=O)c3ccc(OC)cc3)CC2)cc1 | 11 | -1 | 1 | i
Cn1c(N)c(C(=O)COC(=O)c2ccccn2)c(=O)n(C)c1=O | -3 | 1 | 0 | i
CCCOc1ccc(/C=N/NC(=O)C(=O)Nc2ccccn2)cc1 | -8 | 0 | 0 | i
COc1ccccc1CN1C[C@@H]2C[C@@H](c3[nH]c4c(C)cccc4c3C)N3CCC[C@@]23C1=O | -37 | 3 | 0 | i

High-throughput results from PubChem.
